pAkt inh – blocks phosphorylation of Akt; Neuro2A IGF-stimulated pAkt S473 HTRF, 20 min; stronger effect = lower value; activity change, % for hits at 50 µM; 0.32% of 360,000 active; in the data active means activity change below about -80%; inconclusive means mostly about -51% to -80%; further: on the % scale 0 is the no-effect control and ±100 the full control effect
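Single-point screen (50 µM final compound) in Neuro2A cells stimulated 20 min with 6 nM IGF at 37 deg C. After lysis, Ser473-phosphorylated Akt read by HTRF (ex 330 nm, em 615/665 nm) as the 665/615 ratio.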
uPA generation – blocks generation of uPA at the cell surface | 0.31% of 330,000 active | cell surface uPA generation assay, qHTS | Potency, µM (series often up to 38.3 µM), inactives show at the highest dose activity change, negative = inhibition, actives largely listed as inhibitors; active means well fitted inhibition curve with a large enough effect; inconclusive means small, poorly fitted or top-dose-only effect; inactive means no such curve, though single readings can be large or run the other way; tested in mouse RAW 264.7 cells; further: potency means the concentration at half of the fitted maximal effect; on the % scale 0 is the no-effect control and ±100 the full control effect; nearly all actives have a fitted effect of over 55% in size
CCT modulator – cytosolic chaperonin activity modulation | purified chaperonin ATPase assay, HTRF ADP detection, 30 min | AID 651819 | 0.3% of 360,000 active | activity change, % (test concentration not listed), hits read low; in the data active means activity change below about -30%; further: on the % scale 0 is the no-effect control and ±100 the full control effect
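TRiC (40 or 20 nM final, by batch activity) in 30 mM Tris pH 7.4, 100 mM KCl, 5 mM MgCl2, 1 mM DTT was treated with compound at 76 uM single dose, then 10 uM ATP, 30 min at 37 °C. ADP was read by HTRF Transcreener.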
MmCpn inh – inhibitors of Methanococcus maripaludis chaperonin TRiC (MmCpn). purified Mm-Cpn ATPase, ADP Transcreener TR-FRET. Potency, µM (titrated, usually from 76.9 µM), for inactives: at the top dose activity, negative = inhibition, most hits filed as inhibitors. 0.031% of 330,000 active. AID 504842; further: potency means the concentration at half of the fitted maximal effect; on the % scale 0 is the no-effect control and ±100 the full control effect; nearly all actives have a fitted effect of over 80% in size
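Purified archaeal chaperonin (25 nM final) was preincubated with compound for 10 min at 37°C, then ATP (10 uM final) was added for 30 min at 37°C in Tris pH 7.4/KCl/MgCl2/DTT buffer. ADP was quantified by HTRF Transcreener TR-FRET.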
Epigenetic derep – derepresses silenced GFP reporter in murine cells; murine LDR cells, GFP reporter derepression, 30 h; Potency, µM (doses to about 53.9 µM), inactives show top-dose GFP activation, actives largely listed as activators; 0.2% of 280,000 active; AID 1865; further: potency means the concentration at half of the fitted maximal effect; % of control where 0% means no effect; nearly all actives have a fitted effect of over 60% in size
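Murine LDR cells carrying a silenced, genomically integrated CMV-driven GFP reporter were exposed to compound for 30 hours at 37 C. After PBS washes, GFP-positive cells (20–120 um objects) were counted by laser-scanning microplate cytometry.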
MBNL1-CUG inh – inhibitors of human MBNL1 binding to CUG repeat RNA; TR-FRET MBNL1-His/biotin-(CUG)12 binding, 665/545 ratio; AID 2675; 0.036% of 280,000 active; Potency, µM (series often up to 57.5 µM), inactives show at the highest dose activity change, negative = inhibition, usual class: inhibitors; Q9NR56; active means well fitted inhibition curve with a large enough effect in the signal ratio, with a control signal flat, not every such curve was filed as active; inconclusive means small, poorly fitted or top-dose-only effect, or effect the other way, or a change in a side signal; inactive means no such curve, though single readings can be large or run the other way; the % refers to the signal ratio; further: potency means the concentration at half of the fitted maximal effect; on the % scale 0 is the no-effect control and ±100 the full control effect
Target sequence (Q9NR56 whole entry, looked up): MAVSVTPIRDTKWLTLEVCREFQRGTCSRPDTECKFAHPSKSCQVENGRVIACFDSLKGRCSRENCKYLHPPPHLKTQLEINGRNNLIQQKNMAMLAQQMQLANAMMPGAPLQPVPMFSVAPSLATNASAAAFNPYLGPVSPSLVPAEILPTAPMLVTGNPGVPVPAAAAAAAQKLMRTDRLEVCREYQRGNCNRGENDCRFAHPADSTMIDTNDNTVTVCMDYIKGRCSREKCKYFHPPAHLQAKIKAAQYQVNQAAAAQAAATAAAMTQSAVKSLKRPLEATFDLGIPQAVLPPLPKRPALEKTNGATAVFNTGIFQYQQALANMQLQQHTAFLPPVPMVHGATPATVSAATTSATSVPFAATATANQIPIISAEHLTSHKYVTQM
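TR-FRET readout: Ex 340 nm, 665/545 nm emission ratio, normalized to buffer-only (basal) and MBNL1-(CUG)12 controls. Complex of MBNL1-His with Biotin-(CUG)12, compounds 92 nM–58 uM, incubated 60 min at room temperature.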
Numbers without * were called inactive; i = inactive; ? = inconclusive; . = no result given; ! = not active in a repeat; [ ] = remark or other dose. Sampled rows, rich in hits. Any-hit rate of the full collection: about 0.97%. Unless noted, the call rests on the fitted dose curve; in most records, active means well fitted curve in the direction sought with a large enough effect; inconclusive means small, poorly fitted or top-dose-only effect, or another doubt; inactive means no such curve, though single readings can be large; an effect the other way counts as inactive or inconclusive.

SMILES | pAkt inh | uPA generation | CCT modulator | MmCpn inh | Epigenetic derep | MBNL1-CUG inh
COc1cccc(C(=O)N(Cc2nc(-c3ccc(C)cc3)no2)C(C)C)c1 | -100.4%* | . | -2.4 | 1.6% | -1.1% | -6.3%
Cc1cccc(CN2CCC(n3nccc3NC(=O)CCCc3ccccc3)CC2)c1 | i | . | -1.0 | . | . | .
CCOc1ccc(N2C(=O)CC(C(C)c3ccccc3)C2=O)cc1 (stereo not given) | i | 2.0% | -2.1 | 0.2% | . | 1.3%
COc1cccc(-c2nnc(SCC(=O)N3CCCc4ccccc43)o2)c1 | i | 2.0% | -1.0 | 0.4% | -1.6% | -5.5%
CC[C@]12CCCN3CCc4c(n(c5ccccc45)[C@@](O)(C(=O)OC)C1)[C@@H]32 | i | 0.7% | -0.2 | -1.9% | . | .
CCOC(=O)Cn1nnnc1CN(Cc1cccs1)Cc1cc2cc(C)ccc2[nH]c1=O | i | . | -30.9* | 0.1% | 6.2% | -3.6%
CCOC(=O)c1cn(-c2ccccc2)nc1-c1ccncc1 | -117.6%* | 7.6% | -1.9 | -1.4% | 1.1% | -5.7%
CCOC(=O)N1CCN(CC(=O)Nc2cccc(Br)c2)CC1 | . | 2.6% | 1.9 | -0.1% | 0.8% | -2.7%
CCCCN1/C(=C/c2ccc3ccccc3[n+]2CC)Sc2ccccc21 | i | -16.1% | -1.5 | -9.0% | 3.16µM* | ?
O=c1[nH]c2ccsc2c(=O)n1CCO | i | -5.8% | -1.3 | 0.5% | 1.0% | 1.9%
CC(=O)N1CCc2c(sc(NC(=O)c3ccc4c(c3)OCCO4)c2C#N)C1 | i | 7.94µM* | -0.2 | ? | 0.0% | ?
Cc1ccc(C)c(Nc2ncnc(N)c2[N+](=O)[O-])c1 | i | 0.7% | -40.7* | 0.7% | 0.0% | .
CCCCn1c(N)c(N(CC(C)C)C(=O)c2cccc(S(=O)(=O)N3CCCCC3)c2)c(=O)[nH]c1=O | i | 7.7% | -0.1 | 2.2% | . | .
COCCNc1nc(-c2ccccc2CN(C)C)nc2ccccc12 | . | . | . | . | 1.5% | .
COc1ccc(NC(=O)/C(C#N)=C\c2ccc(N3CCOCC3)o2)cc1 | i | -12.0% | 2.4 | -10.8% | 15.8µM* | ?
Cc1cc(C)c2[nH]c(C)c(CN3CCCCCC3)c(=O)c2c1 | i | -14.8% | -0.2 | -0.2% | . | -1.1%
Cc1ccc(C(=O)C2=C(O)C(=O)N(c3ncccn3)C2c2ccccc2F)o1 (stereo not given) | . | -1.1% | -66.5* | -15.3% | . | ?
N#Cc1c(C(F)(F)F)cc(-c2cccs2)nc1SCC(=O)Nc1cccc(C(F)(F)F)c1 | . | . | . | . | 15.8µM* | .
CN(C)c1ccc(NC2=C([N+](=O)[O-])CS(=O)(=O)C2)cc1 | i | -29.4% | 0.9 | -2.6% | 15.8µM* | ?
CCOC(=O)c1ccccc1NC(=O)N(C)CCc1c(C)nn(CC)c1C | . | . | . | . | -1.8% | .
COc1ccc([C@H]2CC(=O)C=C(c3ccc(CNC(=O)OC(C)(C)C)cc3)C2)cc1 | i | ? | 0.4 | -3.5% | . | .
CCN1/C(=C/c2ccc3ccccc3[n+]2CC)C=Cc2ccccc21 | . | -16.6% | -6.3 | -1.3% | ? | ?
COC(=O)c1ccc2c(c1)NC(=O)c1ccccc1S2 | i | 4.8% | -5.4 | -1.2% | . | 26.1%
CCNC(=O)c1ccccc1NC(=O)c1cccc(S(=O)(=O)N2CCC(C)CC2)c1 | -100.8%* | -13.4% | -2.4 | 0.1% | 1.2% | -3.7%
COc1cccc(CSc2nc3ccccc3[nH]2)c1 | i | 8.91µM* | -1.1 | -1.9% | -1.0% | -3.3%
SMILES | pAkt inh | uPA generation | CCT modulator | MmCpn inh | Epigenetic derep | MBNL1-CUG inh
CC(C)CCNC(=O)c1cn(CC(C)C)c(=O)c2c1c1ccccc1n2C | i | 3.2% | -41.1* | 0.1% | . | -3.7%
C[C@@H](CO)NC(=O)c1ccc2c3n(nc2c1)-c1ccc(Cl)cc1CO3 | i | 4.47µM* | -3.5 | -0.6% | -1.6% | ?
COc1ccc(OC)c(-c2cnc(OC(C)(C)C)nc2OC(C)(C)C)c1 | i | 2.24µM* | 0.9 | -0.4% | 0.0% | 23.2%
CCn1c(=O)c(CCC(=O)N2CCN(c3ccccn3)CC2)c(C)c2c(C)nn(-c3cccc(C)c3)c21 | . | 10.4% | -35.5* | -9.0% | . | -5.2%
O=c1c(O)c(-c2ccc(O)cc2)oc2cc(O)cc(O)c12 | i | -15.4% | 0.2 | . | 0.4% | .
CNc1nc(-c2ccc3c(c2)CCN3C(=O)c2ccc(F)cc2)cs1 | i | 8.0% | -1.0 | -9.4% | -1.3% | 13.5%
COc1ccc(OC)c(C2CC(=O)c3c([nH]c(C(=O)OCC4CCCCC4)c3C)C2)c1 (stereo not given) | . | . | . | . | 0.0% | .
O=c1oc2cc(O)ccc2cc1-c1ccccc1 | i | -17.3% | 1.3 | -8.0% | . | ?
COc1ccccc1-n1c(-c2ccccc2)c[n+]2c1CCc1ccccc1-2 | i | 11.2µM*! | -2.5 | 2.4% | -1.8% | -3.4%
C/C(=N\NC(=O)CSCc1ccccc1Cl)c1cc(O)ccc1O | i | 2.51µM* | 2.3 | 1.2% | -2.1% | -9.1%
Cc1ccc(-c2nc3ccc(C(=O)O)cc3nc2-c2ccc(C)cc2)cc1 | -123.3%* | 2.9% | -3.3 | 0.8% | 0.9% | -2.6%
CCN1C(=O)[C@H]2[C@@H](c3ccc(-c4ccc(Cl)c(Cl)c4)c(OC)c3)N[C@@](Cc3ccccc3)(C(=O)OC)[C@H]2C1=O | i | 6.8% | -58.1* | -2.4% | . | .
CNC(=O)c1ccccc1NC(=O)c1cccc(S(=O)(=O)N2CCC(C)CC2)c1 | i | -1.4% | -2.7 | 0.4% | -1.0% | 5.4%
Cn1nc(CC(=O)Nc2ccc3c(c2)CCC3)c2ccccc2c1=O | -126.0%* | -6.8% | 0.6 | 0.7% | -0.7% | -6.1%
COc1ccc(NC(=O)C[C@H]2C(=O)N(Cc3ccccc3)C[C@@H]2CSC)cc1 | i | . | 1.5 | . | . | .
O=C(CN1C(=O)c2ccccc2S1(=O)=O)c1ccc2c(c1)OCCCO2 | i | -7.9% | 0.3 | 0.7% | 1.1% | 0.3%
O=C(Nc1ccc2[nH]ccc2c1)c1ccc(F)cc1 | i | 0.891µM* | -2.7 | 0.5% | -1.3% | .
CC1(C(=O)Nc2cccc(NS(C)(=O)=O)c2)CCN1Cc1ccccc1OC(F)F (stereo not given) | i | . | -0.9 | . | . | .
CCc1ccc(OCC(=O)Nc2ccc(-c3nc4ccccc4o3)c(O)c2)cc1 | -101.8%* | 8.5% | -3.6 | -11.0% | ? | 44.7%
COc1cccc(NC(=O)C2CCN(c3nc4ccccc4nc3C(F)(F)F)CC2)c1 | . | . | . | . | -0.1% | .
COC(=O)c1ccc(Nc2cc(C)nc(-c3ccccc3O)n2)cc1 | -86.5%* | 1.3% | -5.4 | -4.8% | 6.9% | ?

Source: PubChem (National Center for Advancing Translational Sciences (NCATS))
